{"source": "PubChem BioAssay AID2599", "about": "(Sanford-Burnham Center for Chemical Genomics, 2010)", "note": "The whole screen tested about 330,000 compounds, of which about 5,800 (1.8%) were called active. What follows is part of a selection rich in actives, with near analogues and random picks from the rest. A number with no mark means an inactive call.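 Rule for the calls: active = inhibition above about 50% at the single tested dose (limit read from the data); inactive = the rest.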"}
{"target": "Sentrin-specific protease 6 (Homo sapiens) (UniProt Q9GZR1)", "sequence (Q9GZR1 628-1112 limits assumed)": "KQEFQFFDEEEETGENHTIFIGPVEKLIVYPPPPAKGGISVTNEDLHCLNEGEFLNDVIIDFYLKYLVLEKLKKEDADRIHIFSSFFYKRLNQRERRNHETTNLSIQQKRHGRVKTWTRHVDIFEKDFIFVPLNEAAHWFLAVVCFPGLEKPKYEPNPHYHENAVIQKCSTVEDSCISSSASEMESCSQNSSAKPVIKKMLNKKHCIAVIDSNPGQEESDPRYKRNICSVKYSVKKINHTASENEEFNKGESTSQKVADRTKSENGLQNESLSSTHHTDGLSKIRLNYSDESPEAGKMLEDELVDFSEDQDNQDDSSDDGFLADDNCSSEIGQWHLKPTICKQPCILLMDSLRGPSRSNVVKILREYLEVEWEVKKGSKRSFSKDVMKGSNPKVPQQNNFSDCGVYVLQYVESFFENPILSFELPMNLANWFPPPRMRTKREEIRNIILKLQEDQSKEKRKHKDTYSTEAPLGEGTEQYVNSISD", "experiment": "SENP6 protease inhibitors, primary screen, biochemical, luminescence, uHTS (AID 2599);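 note: plate controls were DMSO wells with enzyme for no effect and DMSO wells lacking enzyme for full effect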", "details": "Recombinant SENP6 catalytic domain, aminoluciferin luminescence; at 10 µM; stronger effect = higher value"}
{"compound": "CCCCNC(=O)c1cn(CC)c2cc(N3CCN(C(=O)c4ccco4)CC3)c(F)cc2c1=O", "inhibition": "12.7%"}
{"compound": "CSc1ccccc1NC(=O)c1cc(Cl)sc1Cl", "inhibition": "-4.94%"}
{"compound": "COc1ccc(-c2noc(CNC(=O)C(C)Oc3ccccc3)n2)cc1", "note": "(centres undefined)", "inhibition": "-14.5%"}
{"compound": "O=C(O)Cc1ccc(NC(=O)Nc2cccc3ccccc23)cc1", "inhibition": "-11.3%"}
{"compound": "O=C(NCCS(=O)(=O)NCc1ccc(Cl)cc1)c1ccccc1", "inhibition": "-0.893%"}
{"compound": "CC1CCN(C(=O)c2ccc(CSc3ccc(Cl)cc3)cc2)CC1", "inhibition": "15.6%"}
{"compound": "CC(OC(=O)c1ccc(S(=O)(=O)N2CCOCC2)cc1)c1ccccc1", "note": "(centres undefined)", "inhibition": "-4.11%"}
{"compound": "C=CCC(C(=O)c1ccccc1)[N+](C)(C)CC=C", "note": "(centres undefined)", "inhibition": "-7.76%"}
{"compound": "COc1cc(OC)c(NC(=O)C2CCCN2C(=O)OCc2ccccc2)cc1Cl", "note": "(centres undefined)", "inhibition": "-8.31%"}
{"compound": "CN(C(=O)c1c(Cl)cnn1C)C12CC3CC(CC(C3)C1)C2", "inhibition": "5.39%"}
{"compound": "COc1cccc(C(=O)Nc2ccc(NC(=O)c3ccco3)cn2)c1", "inhibition": "64.1% (active)"}
{"compound": "CCC(=O)Nc1ccc(C(=O)Nc2cccc(OC)c2)cc1", "inhibition": "51.2% (active)"}
{"compound": "Cn1nnnc1SCC(=O)Nc1cccc(S(=O)(=O)N2CCCCC2)c1", "inhibition": "-12.9%"}
{"compound": "COc1ccc(C(=O)C2CCCN(C(=O)c3cc(C)on3)C2)cc1F", "note": "(centres undefined)", "inhibition": "4.97%"}
{"compound": "CC(C)Oc1ccc(CN2CCC(n3nccc3NC(=O)c3cccnc3)CC2)cc1", "inhibition": "0.591%"}
{"compound": "Cc1cccc(NC(=O)Nc2ccc3c(c2)OCO3)n1", "inhibition": "-17.4%"}
{"compound": "Cc1cc(C(=O)N/N=C\\C(Br)=C\\c2ccccc2)c(C)o1", "inhibition": "54.2% (active)"}
{"compound": "C/C(=N\\NC(=O)CSc1nc2ccccc2c(=O)n1-c1ccccc1C)c1cccs1", "inhibition": "6.68%"}
{"compound": "Cc1c(C(=O)NNC(=O)c2ccncc2)oc2ccccc12", "inhibition": "-3.56%"}
{"compound": "CCN1CCN(c2nc(Nc3cccc(F)c3)nc(N)c2[N+](=O)[O-])CC1", "inhibition": "-5.24%"}
{"compound": "O=c1[nH]c(CCl)nc2cc(-c3ccc(Cl)cc3)sc12", "inhibition": "94.6% (active)"}
{"compound": "CCOC(=O)N1CCC(NC(=O)c2cnn3ccccc23)CC1", "inhibition": "3.17%"}
{"compound": "Cc1cc2c(cc1C)N(Cc1ccccc1)C1=NCCCN12", "inhibition": "-12.7%"}
{"compound": "O=C(Nc1nnc(CCOCCOCCc2nnc(NC(=O)c3ccco3)s2)s1)c1ccco1", "inhibition": "14.7%"}
{"compound": "Cc1ccc(/C=N/NC(=O)c2cc3ccccc3cc2O)o1", "inhibition": "73.7% (active)"}
{"compound": "O=C(NCCCn1ccnc1)c1cc(-c2ccccc2)on1", "inhibition": "13.4%"}
{"compound": "O=C(NC1CC1)c1ccc(-c2ccccc2)cc1", "inhibition": "-15.5%"}
{"compound": "Cc1ccc2sc(NNC(=O)c3ccc4c(c3)OCCO4)nc2c1C", "inhibition": "12.7%"}
{"compound": "C/C(=N\\NC(=O)CNc1cccc2ccccc12)c1ccc(Br)s1", "inhibition": "77.3% (active)"}
{"compound": "Cc1ccc(N(C(=O)Cc2cccs2)C2C=CS(=O)(=O)C2)cc1Cl", "note": "(centres undefined)", "inhibition": "-12.7%"}
{"compound": "CC(=O)Oc1ccc2c(c1)C(=O)c1ccccc1C2=O", "inhibition": "55% (active)"}
{"compound": "O=C(COc1ccc(Cl)cc1)NCc1nnc(SCC(=O)NCC2CCCO2)o1", "note": "(centres undefined)", "inhibition": "-1.58%"}
{"compound": "CNC(C)C#Cc1ccc2sc3cc(OC)c(OC)cc3c(=O)c2c1", "note": "(centres undefined)", "inhibition": "78.2% (active)"}
{"compound": "CCN(CC)c1ccc(/C=N/NC(=O)CNC(=O)c2cccs2)cc1", "inhibition": "-14.6%"}
{"compound": "CN(c1ccc2nc3ccccc3c(=O)n2n1)C1CCCCC1", "inhibition": "93.7% (active)"}
{"compound": "CC1(C)Cc2c(sc3nc4n(c(=N)c23)CCCCC4)CO1", "inhibition": "-4.65%"}
{"compound": "COc1cccc(NC(=O)CN(C)CC(=O)Nc2ccc3c(c2)CCC3)c1", "inhibition": "-11.1%"}
{"compound": "O=C1CCC(=O)N(c2ccccc2)N1", "inhibition": "-18.9%"}
{"compound": "COc1ccc(C(=O)Nc2ccccc2C(=O)N/N=C/c2ccc(O)c(OC)c2)cc1", "inhibition": "98.7% (active)"}
{"compound": "COc1ccc(OC)c(S(=O)(=O)Nc2c(C)nn(C)c2C)c1", "inhibition": "-2.99%"}
{"compound": "CCC(CO)Oc1cc(NC(=O)c2cccc3ccccc23)c2ncn(C(C)C)c2c1", "note": "(centres undefined)", "inhibition": "-4.87%"}
{"compound": "Cc1ccc(-n2nc3ccc(NC(=O)/C=C/c4ccco4)cc3n2)cc1C", "inhibition": "10.8%"}
{"compound": "CCOc1cc2[nH]c(=S)n(CCCN3CCCC3=O)c(=O)c2cc1OCC", "inhibition": "-8.53%"}
{"compound": "CC(C)C(NC(=O)c1cccc(S(=O)(=O)N2CCOCC2)c1)C(=O)NCCc1ccccn1", "note": "(centres undefined)", "inhibition": "0.86%"}
{"compound": "O=C(/C(=C/c1cccc(Cl)c1)c1nc2ccccc2[nH]1)c1ccccc1", "inhibition": "-2.12%"}
{"compound": "Cc1ccc(O)c(CNc2nc3ccccc3[nH]2)c1", "inhibition": "-16.5%"}
{"compound": "CCCCN(CC)CCNC(=O)CCNC(=O)Cn1ccc2ccccc2c1=O", "inhibition": "-9.66%"}
{"compound": "COc1cccc(-n2nc(C(=O)N3CCN(Cc4ccccc4)CC3)c3ccccc3c2=O)c1", "inhibition": "-0.104%"}
{"compound": "CCCCC(CC)CNC(=O)C(=O)C1C(=O)Nc2ccccc21", "note": "(centres undefined)", "inhibition": "-18.1%"}
{"compound": "Cc1ccc(NC(=O)c2cc(-c3ccccc3O)n[nH]2)cc1C", "inhibition": "-12.4%"}
{"compound": "COC(=O)C1=C(C)N(C)C(=S)NC1c1cc(OC)ccc1OC", "note": "(centres undefined)", "inhibition": "6.54%"}
{"compound": "CCCc1ccc(OCCNC(=O)c2ccccc2Br)cc1", "inhibition": "14.6%"}
{"compound": "O=C(Nc1nnc(SCc2ccccc2)s1)c1ccco1", "inhibition": "63% (active)"}
{"compound": "O=C(COC(=O)c1c2c(nc3ccccc13)CCCC2)c1ccc(Br)s1", "inhibition": "-21.7%"}
{"compound": "CCc1ccc(-c2cc(C(=O)NCc3ccco3)c3ccccc3n2)s1", "inhibition": "-10.2%"}
{"compound": "CCC(CO)Oc1cc(NCc2ccccc2)c2ncn(C3CCCC3)c2c1", "note": "(centres undefined)", "inhibition": "1.75%"}
{"compound": "CC(C)Cn1c(N)c(C(=O)NCc2cccs2)c2nc3ccccc3nc21", "inhibition": "80.7% (active)"}
{"compound": "N#Cc1cc([N+](=O)[O-])ccc1Oc1cccc(/C=N/NC(=O)c2ccc(Cl)cc2)c1", "inhibition": "-30.8%"}
{"compound": "OC(CN=c1sc2ccccc2n1CC(O)COc1ccccc1)COc1ccccc1", "note": "(centres undefined)", "inhibition": "-0.866%"}
{"compound": "O=C(NCC1CCCO1)c1cc2c(s1)CCCC2", "note": "(centres undefined)", "inhibition": "6.51%"}
{"compound": "CCOC(=O)[C@H]1[C@H]2COc3cc(OC)ccc3[C@@H]2N2C(=O)CN(Cc3ccc(Cl)cc3)C(=O)[C@@]12C", "inhibition": "-7.07%"}
{"compound": "O=C(c1ccc(S(=O)(=O)c2ccccc2)cc1)N1CCCCCC1", "inhibition": "-8.79%"}
{"compound": "O=C(OC1CCOC1=O)c1ccc(-c2nc3ccccc3s2)s1", "note": "(centres undefined)", "inhibition": "97.8% (active)"}
{"compound": "CN(C)C(CNC(=O)CCCOc1ccccc1)c1ccco1", "note": "(centres undefined)", "inhibition": "-5.38%"}
{"compound": "CSc1ccccc1NC(=O)c1cc(C2CC2)on1", "inhibition": "52% (active)"}
{"compound": "COc1cccc(C(=O)Nc2nc3ccc(S(C)(=O)=O)cc3s2)c1", "inhibition": "89.1% (active)"}
{"compound": "O=C(c1ccc(NS(=O)(=O)c2ccc3[nH]c(=O)[nH]c3c2)cc1)N1CCCCC1", "inhibition": "-7.59%"}
{"compound": "CCOc1ccc(C(=O)Nc2cccc(-c3ccc4nncn4n3)c2)cc1", "inhibition": "5.7%"}
{"compound": "O=C1/C(=C/c2cccs2)CCc2ccccc21", "inhibition": "94.5% (active)"}
{"compound": "O=C(NN=Cc1ccc(N2CCOCC2)cc1)c1cc2ccccc2cc1O", "inhibition": "-12.9%"}
{"compound": "Cc1noc(C)c1CSCC(=O)Nc1nc2ccc(Oc3ccccc3)cc2s1", "inhibition": "14.7%"}
{"compound": "COc1cccc(C(=O)c2cc3ccc(O)cc3oc2=O)c1", "inhibition": "101% (active)"}
{"compound": "COc1ccccc1NC(=O)CSc1nnc(-c2ccoc2C)n1CCc1ccccc1", "inhibition": "-3.86%"}
{"compound": "O=C(COC(=O)c1ccc2c(c1)OCCO2)NCc1ccccc1Cl", "inhibition": "3.1%"}
{"compound": "COc1ccc2nc(NC(=O)[C@@H]3CCCN3C(=O)c3cccs3)sc2c1", "inhibition": "4.51%"}
{"compound": "O=C(Cn1c(=S)nc2ccccn21)N1CCc2ccccc2C1", "inhibition": "-12.6%"}
{"compound": "COc1ccc(Nc2nc(-c3ccccc3)cs2)cc1", "inhibition": "88.5% (active)"}
{"compound": "CCOC(=O)c1sc(NC(=O)c2ccncc2)nc1C", "inhibition": "97.5% (active)"}
{"compound": "CCOc1cc(/C=N/n2cnnc2)c(Br)cc1O", "inhibition": "12.6%"}
{"compound": "CC(C)CCNC(=O)CC1C(=O)N(Cc2ccccc2)C(C)c2nc3ccccc3n21", "note": "(centres undefined)", "inhibition": "-1.07%"}
{"compound": "Cc1ccccc1CSc1nnc(-c2ccccn2)n1N", "inhibition": "7.46%"}
{"compound": "FC(F)(F)c1ccc(-n2cn[nH]c2=S)cc1", "inhibition": "-14.6%"}
{"compound": "Cc1ccc(CN2CC(C(=O)NNC(=O)Cn3ccc(C(F)(F)F)n3)CC2=O)cc1", "note": "(centres undefined)", "inhibition": "-0.795%"}
{"compound": "CC(C)C(=O)NCC(c1cccs1)S(=O)(=O)c1ccc(F)cc1", "note": "(centres undefined)", "inhibition": "-1.5%"}
{"compound": "CCOC(=O)c1ccc(Nc2cc(C)nc3nc(C)nn23)cc1", "inhibition": "3.17%"}
{"compound": "Cc1ccc(N2C(=O)C3C4C=CC(CC4)C3C2=O)cc1Cl", "note": "(centres undefined)", "inhibition": "14.5%"}
{"compound": "CCOc1ccc(N2C(=O)CSC2=NC#N)cc1", "inhibition": "-18.7%"}
{"compound": "CCCCCCc1cc2cc(-c3nnc(-c4ccccc4)o3)c(=O)oc2cc1O", "inhibition": "-12.7%"}
{"compound": "CCCn1nnnc1NCc1ccc(OC)cc1", "inhibition": "-1.58%"}
{"compound": "CN(C)S(=O)(=O)c1ccc(N2CCCC2)c(C(=O)Nc2cccc(F)c2)c1", "inhibition": "-13.9%"}
{"compound": "Nc1nc(NCC(=O)O)nc(N2CCCCCC2)c1[N+](=O)[O-]", "inhibition": "11.1%"}
{"compound": "COc1ccc(OC)c(C(=O)c2coc3ccc(OC)cc23)c1", "inhibition": "-18.1%"}
{"compound": "O=C(CCC(=O)c1cccs1)Nc1nc2ccccc2s1", "inhibition": "-6.28%"}
{"compound": "COc1cccc(/C=C/c2ccc3ccccc3n2)c1OC(C)=O", "inhibition": "14.1%"}
{"compound": "Cc1cc(NC(=O)COc2ccc([N+](=O)[O-])cc2)no1", "inhibition": "-2.83%"}
{"compound": "Brc1ccccc1C1Nc2cccc3cccc(c23)N1", "inhibition": "51.7% (active)"}
{"compound": "Cc1ccc(C(=O)N/C(=C/c2cccnc2)C(=O)O)cc1", "inhibition": "-4.97%"}
{"compound": "C/C(=N\\NC(=O)c1ccccc1F)c1ccccn1", "inhibition": "45%"}
{"compound": "COC(=O)C1=C(C(=O)OC)[C@@H]2N(C)c3ccccc3[C@@]23C[C@@H](C(=O)OC)N(C(C)=O)C3=N1", "inhibition": "3.79%"}
